Holding throughout (conditions): concentration: 1 μM, replicates: in singlicate; n = 1
Experiment [1] deals with BMX.
The test system of experiment [2] is BRAF.
In experiment [3] the test system is T1, BRK.
T1 construct: gene PTK6

Experiment [4] deals with BRSK1.
Experiment [5] has as its system BRSK2.
The subject of experiment [6] is BTK.
Experiment [7] has as its system BUB1.
For experiment [8], the system named is CAMK1B.
The test system of experiment [9] is CAMK1D.
Experiment [10] has as its system CAMK1G.
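Further: KINOMEscan kinase panel screen.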

As for `Oc1cc(Nc2ccnc3cc(I)ccc23)ccc1F` [GW552771], the “%Inh” value was 15% in [1]; 79% in experiment [2]; 28% in experiment [3]; 11% in experiment [4]; 0% in [5]; 7% in [6]. Moreover, the “%Inh” value in [7] worked out at 57%; in experiment [8], 37%; in experiment [9], 8%; in experiment [10], 0%.

With `COc1cccc(-c2ccc3c(NC(=O)C4CC4)n[nH]c3n2)c1` [SB-710903], the “%Inh” value in experiment [1] came out at 0%; in [2] it was 0%; in experiment [3] it was 3%; in experiment [4], 8%; in [5], 3%; in [6], 29%. Also, the “%Inh” value in experiment [7] is reported as 82%; in experiment [8], 11%; in [9] it was 0%; in experiment [10] it was 0%.

With `Cc1ccc(C(=O)N2CC[C@@H](O)C2)cc1-n1c(C)cc(OCc2ccc(F)cc2F)c(Br)c1=O`, the “%Inh” value stood at 0% in [1]; 58% in experiment [2]; 20% in experiment [3]; 0% in experiment [4]; 0% in experiment [5]; 0% in experiment [6]. Also, the “%Inh” value in experiment [7] is reported as 0%; in experiment [8], 0%; in experiment [9] it was 17%; in experiment [10] it was 0%.

For `Cn1cc(-c2ccc3c(c2)CCN3C(=O)Cc2cccc(Cl)c2)c2c(N)ncnc21` [GSK2606590], the “%Inh” value was determined as 4% in experiment [1]; 11% in experiment [2]; 56% in [3]; 7% in experiment [4]; 0% in experiment [5]; 0% in experiment [6]. Besides, the “%Inh” value came to 0% in experiment [7], 0% in experiment [8], 32% in [9] and 25% in experiment [10].

With `Cn1cc(-c2ccc3c(c2)CCN3C(=O)Cc2cccc(F)c2)c2c(N)ncnc21` [GSK2603358], the “%Inh” value in [1] is recorded as 0%; in [2], 4%; in experiment [3], 26%; in [4], 14%; in experiment [5], 67%; in experiment [6], 0%. The “%Inh” value came out at 52% in experiment [7], 34% in experiment [8], 74% in [9] and 11% in experiment [10].

For the compound `Cl.Cl.NCC(NC(=O)c1cc(-c2ccccc2)c(-c2ccnc3[nH]ccc23)s1)c1ccccc1` (stereo not shown) [GSK1321561], the “%Inh” value in experiment [1] stood at 38%; in experiment [2] it was 9%; in experiment [3], 8%; in experiment [4] it was 0%; in experiment [5], 0%; in experiment [6], 0%. The “%Inh” value came out at 72% in [7], 24% in experiment [8], 5% in experiment [9] and 0% in experiment [10].

`C[C@@H](Oc1cc(-n2cnc3cc(-c4ccnc(NCCS(C)(=O)=O)c4)ccc32)sc1C(N)=O)c1ccccc1Cl` [GSK907232]: the “%Inh” value is 23% in experiment [1]; 0% in [2]; 20% in experiment [3]; 55% in experiment [4]; 78% in [5]; 0% in experiment [6]. Besides, the “%Inh” value in experiment [7] is 31%; in experiment [8] it was 31%; in experiment [9], 15%; in experiment [10], 13%.

On to `COc1cccc(NC(=O)NC2CCN(c3ccnc(Nc4cc(OC)c(OC)c(OC)c4)n3)C2)c1` (stereo not shown) [GSK1379763], for which the “%Inh” value in experiment [1] was found to be 2%; in experiment [2] it was 5%; in experiment [3] it was 0%; in [4], 0%; in experiment [5], 0%; in experiment [6] it was 0%. Besides, the “%Inh” value in [7] came to 18%; in experiment [8], 35%; in [9] it was 4%; in [10], 17%.

On to `CN(C)S(=O)(=O)c1cc(-c2ccc3nccc(-c4cccc(S(N)(=O)=O)c4)c3c2)cnc1N` [GSK1669921], for which the “%Inh” value in [1] amounted to 21%; in experiment [2], 30%; in [3], 11%; in experiment [4], 12%; in experiment [5], 0%; in [6], 0%. For the same compound, the “%Inh” value in experiment [7] is reported as 0%; in [8], 0%; in experiment [9] it was 25%; in [10], 7%.

For the compound `O=C(Nc1cccc(-c2nn3ncccc3c2-c2ccnc(Nc3ccccc3)n2)c1)c1c(F)cccc1F` [GSK198271], the “%Inh” value in experiment [1] came out at 89%; in experiment [2], 90.9%; in experiment [3], 94.5%; in experiment [4], 4%; in experiment [5] it was 0%; in experiment [6], 99.4%. For the same compound, the “%Inh” value is reported as 32% in experiment [7], 9% in [8], 25% in [9] and 11% in [10].

For the compound `O=c1[nH]cc(-c2ccc(N3CCOCC3)cc2)c2sc(-c3cn[nH]c3)cc12` [GSK2276055], the “%Inh” value is listed as 11% in experiment [1]; 35% in [2]; 0% in experiment [3]; 0% in experiment [4]; 0% in experiment [5]; 0% in [6]. Also, the “%Inh” value in [7] came out at 0%; in experiment [8] it was 5%; in [9], 29%; in experiment [10], 12%.

Turning to `Cl.NC(=O)c1cccc(Nc2nccc(Nc3ccc(Oc4c(Cl)cccc4Cl)c(Cl)c3)n2)c1` [GW659009], the “%Inh” value in [1] is listed as 0%; in experiment [2], 6%; in experiment [3], 76%; in [4], 0%; in experiment [5] it was 0%; in experiment [6] it was 36%. The “%Inh” value was 17% in experiment [7], 0% in experiment [8], 2% in experiment [9] and 0% in experiment [10].

Regarding `Nc1ncnc2c1nc(-c1ccccc1)n2-c1ccccc1` [SKF-97293], the “%Inh” value worked out at 15% in experiment [1]; 6% in experiment [2]; 1% in experiment [3]; 15% in [4]; 27% in [5]; 0% in experiment [6]. Also, the “%Inh” value in [7] was 46%; in [8], 6%; in [9], 8%; in experiment [10], 0%.

As to `COc1ccc(Nc2nccc(N3CCC(NC(=O)Nc4cccc(OC)c4)C3)n2)cc1` (stereo not shown) [GSK1379742], the “%Inh” value in [1] came out at 0%; in experiment [2], 2%; in [3], 10%; in [4] it was 4%; in experiment [5] it was 0%; in experiment [6], 0%. The “%Inh” value came out at 29% in [7], 17% in experiment [8], 0% in experiment [9] and 0% in [10].

`CN(c1ccc(NC(=O)Nc2cc(C(F)(F)F)ccc2F)cc1)c1ccnc(Nc2ccc(S(N)(=O)=O)cc2)n1` [GW809893]: the “%Inh” value turned out to be 71% in experiment [1]; 66% in experiment [2]; 76% in experiment [3]; 15% in [4]; 8% in experiment [5]; 25% in [6]. In addition, the “%Inh” value in [7] was determined as 0%; in experiment [8], 0%; in [9], 38%; in experiment [10], 0%.

Regarding `O=C(Nc1cccc(Oc2ccc3nc(NC(=O)C4CC4)cn3n2)c1)c1ccccc1C(F)(F)F`, the “%Inh” value in experiment [1] worked out at 0%; in experiment [2] it was 65%; in experiment [3], 0%; in [4], 6%; in experiment [5], 0%; in [6] it was 16%. In addition, the “%Inh” value in experiment [7] is 0%; in experiment [8], 0%; in experiment [9] it was 3%; in [10] it was 0%.

The record behind these values is paper PMC5540273 (PLoS ONE, 2017).
